In PubChem BioAssay:
Activity calls are given as the source filed them.

Legend:
[1] = tested on: PRMT1 (protein arginine N-methyltransferase 1); assay: PRMT1 binders on small-molecule microarrays, primary screen, biochemical, small-molecule microarray, 635 nm fluorescence (AID 1088); details: small-molecule microarray binding, higher = more signal;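 further: binding of Prmt1 protein to compounds spotted on small-molecule microarray slides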
[2] = yeast growth modulation, basal conditions, primary screen, YJM789 clinical isolate, OD600, 24 h (AID 1089);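 further: growth of clinical yeast isolate S. cerevisiae YJM 789 seeded 1000 cells per well; test concentration not given here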; details: S. cerevisiae YJM789 growth, higher = more signal, called active from +8 up or from −8 down
[3] = fission yeast growth modulation, primary screen, strain 972, OD600, 24 h, no modulator (AID 1090);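 further: basal condition with compound alone and no growth modifier present; test concentration not given here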; details: S. pombe 972 growth, higher = more signal, called active from +8 up or from −8 down
[4] = S. cerevisiae growth modulation with rapamycin, primary screen, strain BY4716, OD600, 96 h (AID 1091); details: higher = more signal, called active from +8 up or from −8 down; further: test concentration not given here
[5] = target: Torsin-1A-interacting protein 2 (Homo sapiens) (UniProt Q8NFQ8); assay: LULL1 binders on small-molecule microarray, primary screen, cell lysate, human LULL1 lysate, 635/667 nm fluorescence (AID 1092); details: hLULL1 lysate binding, 635 nm fluorescence, higher = more signal;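 further: probe is lysate of COS7 cells overexpressing human LULL1; score merges per-feature 667 nm fluorescence with signal-to-noise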
[6] = E. coli growth modulation, two-sided OD650, primary screen, E. coli filamentation project, strain DRC41, 24 h (AID 1093); details: OD650, 24 h, higher = more signal, called active from +8 up or from −8 down;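 further: MC1000 strain lacking acrAB efflux and sulA so SOS filamentation is blocked; test concentration not given here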
[7] = small-molecule microarray binders of probe aLefty2, primary screen, biochemical, biotinylated probe, 635/667 nm fluorescence (AID 1094); details: higher = more signal;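 further: score merges spot fluorescence near 667 nm with spot signal-to-noise ratio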
[8] = tested on: Noggin (protein binding on small-molecule microarray); assay: Noggin binders on small-molecule microarray, primary screen, biochemical, 635/667 nm fluorescence (AID 1095); details: 635 nm fluorescence, higher = more signal;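 further: score merges 667 nm feature fluorescence with signal to noise over triplicate slides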
[9] = target: Neurogenic locus notch homolog protein 3 (Homo sapiens) (UniProt Q9UM47); assay: NOTCH3 binders on small-molecule microarray, primary screen, biochemical, 635/667 nm fluorescence (AID 1096); details: NOTCH3 binding, 635 nm fluorescence, higher = more signal
[10] = small-molecule microarray binders of probe aEGFR, primary screen, biochemical, biotinylated probe, 635/667 nm fluorescence (AID 1097); details: higher = more signal;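 further: probe is a biotinylated anti-EGFR antibody binding compounds printed on slides; score combines fluorescence near 667 nm and signal to noise of each spot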
[11] = tested on: Plasmodium falciparum Sir2 (PF13_0152, Sir2A); assay: pfSir2 binders on small-molecule microarrays, primary screen, biochemical, small-molecule microarray, 635 nm fluorescence (AID 1098); details: small-molecule microarray binding, fluorescence 635 nm; higher = more signal;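 further: score merges spot fluorescence intensity with its signal-to-noise ratio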
[12] = small-molecule microarray binders of probe aDKK1, primary screen, biochemical, biotinylated probe, 635/667 nm fluorescence (AID 1099); details: higher = more signal;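 further: score merges 667nm spot fluorescence with signal to noise across triplicate slides; reference of the scale not given here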
[13] = small-molecule microarray binders of probe aCHRDL2, primary screen, biochemical, biotinylated probe, 635/667 nm fluorescence (AID 1100); details: higher = more signal
[14] = splicing luciferase reporter signal modulators, primary screen, spliceosome inhibition project, cell-based, HEK293, splice +/- reporter (AID 1101); details: luminescence, 24 h, higher = more signal, called active from +8 up or from −8 down;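 further: HEK293 cells carrying a splicing-competent luciferase reporter gene; test concentration not given here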
[15] = target: Fibroblast growth factor 10 (Homo sapiens) (UniProt O15520); assay: FGF10 binders on small-molecule microarrays, primary screen, biochemical, small-molecule microarray, 635 nm fluorescence (AID 1102); details: FGF10 binding, fluorescence 635 nm, higher = more signal
[16] = tested on: glycogen synthase kinase-3 (GSK3A per assay name; protocol says GSK3B); assay: GSK3 binders on small-molecule microarrays, primary screen, biochemical, small-molecule microarray, 635 nm fluorescence, GSK3A (AID 1103); details: small-molecule microarray binding, fluorescence 635 nm; higher = more signal; further: the record names both GSK3A and GSK3B
[17] = target: Epidermal growth factor receptor (Homo sapiens) (UniProt P00533); assay: EGFR binders on small-molecule microarrays, primary screen, biochemical, small-molecule microarray, 635 nm fluorescence (AID 1104); details: EGFR binding, higher = more signal;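 further: score merges 667 nm emission intensity with spot signal to noise over triplicate slides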
[18] = target: Follistatin-related protein 3 (Homo sapiens) (UniProt O95633); assay: FSTL3 binders on small-molecule microarrays, primary screen, biochemical, small-molecule microarray, 635 nm fluorescence (AID 1105); details: FSTL3 binding, higher = more signal;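 further: score merges emission near 667 nm and signal to noise per printed spot across three slides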
[19] = target: Dickkopf-related protein 1 (Homo sapiens) (UniProt O94907); assay: DKK1 binders on small-molecule microarrays, primary screen, biochemical, small-molecule microarray, 635 nm fluorescence scan (AID 1106); details: DKK1 binding, higher = more signal;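 further: score merges emission near 667 nm with signal to noise over three replicate slides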
[20] = tested on: Inhibin beta A chain (activin A); assay: INHBA (activin A) binders on microarrays, primary screen, biochemical, small-molecule microarray, 635 nm fluorescence scan (AID 1107); details: small-molecule microarray binding, higher = more signal;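 further: mouse activin A protein probed at 4.33 µg/mL on printed slides; score merges bound-protein fluorescence near 667 nm with spot signal-to-noise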

Torsin-1A-interacting protein 2 (Homo sapiens), sequence (Q8NFQ8 whole entry, looked up): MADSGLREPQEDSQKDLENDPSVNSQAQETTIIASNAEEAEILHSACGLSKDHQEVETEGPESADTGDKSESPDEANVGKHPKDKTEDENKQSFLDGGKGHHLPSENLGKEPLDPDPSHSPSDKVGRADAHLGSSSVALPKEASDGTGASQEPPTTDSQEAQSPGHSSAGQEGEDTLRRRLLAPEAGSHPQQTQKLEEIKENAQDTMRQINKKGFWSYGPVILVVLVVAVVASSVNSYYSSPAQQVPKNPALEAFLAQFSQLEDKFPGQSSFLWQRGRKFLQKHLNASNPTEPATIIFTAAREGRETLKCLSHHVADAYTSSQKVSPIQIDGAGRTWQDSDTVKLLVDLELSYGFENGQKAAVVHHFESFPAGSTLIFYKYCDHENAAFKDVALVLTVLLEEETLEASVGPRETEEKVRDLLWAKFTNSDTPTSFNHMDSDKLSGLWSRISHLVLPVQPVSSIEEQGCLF
Dickkopf-related protein 1 (Homo sapiens), sequence (O94907 whole entry, looked up): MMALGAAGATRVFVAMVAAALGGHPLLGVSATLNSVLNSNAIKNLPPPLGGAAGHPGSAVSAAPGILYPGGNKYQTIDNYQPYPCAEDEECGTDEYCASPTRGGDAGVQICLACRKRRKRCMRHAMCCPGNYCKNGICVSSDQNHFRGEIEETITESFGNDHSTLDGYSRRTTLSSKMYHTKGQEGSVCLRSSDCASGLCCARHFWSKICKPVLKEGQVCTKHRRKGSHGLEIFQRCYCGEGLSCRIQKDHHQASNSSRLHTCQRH
Neurogenic locus notch homolog protein 3 (Homo sapiens), sequence (Q9UM47 whole entry, looked up): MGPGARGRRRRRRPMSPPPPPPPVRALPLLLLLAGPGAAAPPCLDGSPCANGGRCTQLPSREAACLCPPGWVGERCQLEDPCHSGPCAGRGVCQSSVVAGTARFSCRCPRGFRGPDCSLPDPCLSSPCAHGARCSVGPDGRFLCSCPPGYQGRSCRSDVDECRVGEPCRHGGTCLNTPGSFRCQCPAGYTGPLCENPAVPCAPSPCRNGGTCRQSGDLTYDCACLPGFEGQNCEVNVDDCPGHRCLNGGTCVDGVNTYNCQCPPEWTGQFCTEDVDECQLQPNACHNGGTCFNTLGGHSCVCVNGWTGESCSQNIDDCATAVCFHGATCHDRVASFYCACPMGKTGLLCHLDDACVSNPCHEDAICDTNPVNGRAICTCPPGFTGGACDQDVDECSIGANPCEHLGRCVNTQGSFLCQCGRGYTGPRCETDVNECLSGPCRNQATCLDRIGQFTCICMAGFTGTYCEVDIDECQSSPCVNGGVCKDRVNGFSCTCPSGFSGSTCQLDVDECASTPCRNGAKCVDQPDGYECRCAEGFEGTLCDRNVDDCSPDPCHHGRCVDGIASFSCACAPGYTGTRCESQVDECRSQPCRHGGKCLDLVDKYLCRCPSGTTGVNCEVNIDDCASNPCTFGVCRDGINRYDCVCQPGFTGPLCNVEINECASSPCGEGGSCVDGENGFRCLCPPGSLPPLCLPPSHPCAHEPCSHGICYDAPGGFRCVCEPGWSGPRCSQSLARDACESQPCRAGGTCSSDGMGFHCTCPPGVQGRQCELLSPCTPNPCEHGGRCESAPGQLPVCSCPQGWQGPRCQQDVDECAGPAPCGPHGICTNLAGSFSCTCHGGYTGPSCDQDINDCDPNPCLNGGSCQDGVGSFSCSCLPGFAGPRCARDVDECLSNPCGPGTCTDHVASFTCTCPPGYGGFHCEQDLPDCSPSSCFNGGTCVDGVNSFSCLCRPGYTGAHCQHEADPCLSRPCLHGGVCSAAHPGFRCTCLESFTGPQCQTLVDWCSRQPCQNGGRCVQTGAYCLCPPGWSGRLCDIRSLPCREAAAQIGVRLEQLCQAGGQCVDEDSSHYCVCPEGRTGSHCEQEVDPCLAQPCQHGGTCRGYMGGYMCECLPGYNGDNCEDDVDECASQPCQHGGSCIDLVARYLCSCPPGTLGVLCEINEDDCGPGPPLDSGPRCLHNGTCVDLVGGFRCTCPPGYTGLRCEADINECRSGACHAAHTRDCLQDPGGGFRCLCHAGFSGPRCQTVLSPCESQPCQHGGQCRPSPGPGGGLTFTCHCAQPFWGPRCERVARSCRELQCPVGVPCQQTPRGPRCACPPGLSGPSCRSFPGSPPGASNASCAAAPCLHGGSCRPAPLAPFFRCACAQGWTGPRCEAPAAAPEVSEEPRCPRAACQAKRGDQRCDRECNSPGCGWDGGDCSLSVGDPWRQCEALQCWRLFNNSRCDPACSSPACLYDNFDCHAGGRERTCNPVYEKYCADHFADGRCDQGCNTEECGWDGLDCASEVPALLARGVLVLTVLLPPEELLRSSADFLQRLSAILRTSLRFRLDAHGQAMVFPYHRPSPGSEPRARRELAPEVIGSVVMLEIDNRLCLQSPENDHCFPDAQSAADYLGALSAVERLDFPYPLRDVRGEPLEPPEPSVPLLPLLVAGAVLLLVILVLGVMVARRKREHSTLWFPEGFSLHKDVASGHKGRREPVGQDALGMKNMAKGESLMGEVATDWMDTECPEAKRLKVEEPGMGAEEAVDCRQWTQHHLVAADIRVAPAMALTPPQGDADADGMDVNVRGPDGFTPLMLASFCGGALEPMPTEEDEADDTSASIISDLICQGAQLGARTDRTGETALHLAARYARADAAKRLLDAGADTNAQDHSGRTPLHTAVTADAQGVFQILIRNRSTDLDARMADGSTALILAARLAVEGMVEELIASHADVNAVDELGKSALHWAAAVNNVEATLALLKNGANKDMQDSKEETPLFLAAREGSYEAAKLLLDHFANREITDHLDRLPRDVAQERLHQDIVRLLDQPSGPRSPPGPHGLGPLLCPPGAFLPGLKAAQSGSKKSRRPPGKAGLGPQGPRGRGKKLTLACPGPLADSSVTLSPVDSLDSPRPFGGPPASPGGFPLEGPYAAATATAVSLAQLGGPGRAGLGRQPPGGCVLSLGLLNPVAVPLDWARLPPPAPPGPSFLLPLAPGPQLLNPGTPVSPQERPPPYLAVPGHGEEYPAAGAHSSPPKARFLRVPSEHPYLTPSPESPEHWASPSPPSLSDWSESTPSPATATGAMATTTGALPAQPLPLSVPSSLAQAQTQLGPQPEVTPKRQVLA
Epidermal growth factor receptor (Homo sapiens), sequence (P00533 whole entry, looked up): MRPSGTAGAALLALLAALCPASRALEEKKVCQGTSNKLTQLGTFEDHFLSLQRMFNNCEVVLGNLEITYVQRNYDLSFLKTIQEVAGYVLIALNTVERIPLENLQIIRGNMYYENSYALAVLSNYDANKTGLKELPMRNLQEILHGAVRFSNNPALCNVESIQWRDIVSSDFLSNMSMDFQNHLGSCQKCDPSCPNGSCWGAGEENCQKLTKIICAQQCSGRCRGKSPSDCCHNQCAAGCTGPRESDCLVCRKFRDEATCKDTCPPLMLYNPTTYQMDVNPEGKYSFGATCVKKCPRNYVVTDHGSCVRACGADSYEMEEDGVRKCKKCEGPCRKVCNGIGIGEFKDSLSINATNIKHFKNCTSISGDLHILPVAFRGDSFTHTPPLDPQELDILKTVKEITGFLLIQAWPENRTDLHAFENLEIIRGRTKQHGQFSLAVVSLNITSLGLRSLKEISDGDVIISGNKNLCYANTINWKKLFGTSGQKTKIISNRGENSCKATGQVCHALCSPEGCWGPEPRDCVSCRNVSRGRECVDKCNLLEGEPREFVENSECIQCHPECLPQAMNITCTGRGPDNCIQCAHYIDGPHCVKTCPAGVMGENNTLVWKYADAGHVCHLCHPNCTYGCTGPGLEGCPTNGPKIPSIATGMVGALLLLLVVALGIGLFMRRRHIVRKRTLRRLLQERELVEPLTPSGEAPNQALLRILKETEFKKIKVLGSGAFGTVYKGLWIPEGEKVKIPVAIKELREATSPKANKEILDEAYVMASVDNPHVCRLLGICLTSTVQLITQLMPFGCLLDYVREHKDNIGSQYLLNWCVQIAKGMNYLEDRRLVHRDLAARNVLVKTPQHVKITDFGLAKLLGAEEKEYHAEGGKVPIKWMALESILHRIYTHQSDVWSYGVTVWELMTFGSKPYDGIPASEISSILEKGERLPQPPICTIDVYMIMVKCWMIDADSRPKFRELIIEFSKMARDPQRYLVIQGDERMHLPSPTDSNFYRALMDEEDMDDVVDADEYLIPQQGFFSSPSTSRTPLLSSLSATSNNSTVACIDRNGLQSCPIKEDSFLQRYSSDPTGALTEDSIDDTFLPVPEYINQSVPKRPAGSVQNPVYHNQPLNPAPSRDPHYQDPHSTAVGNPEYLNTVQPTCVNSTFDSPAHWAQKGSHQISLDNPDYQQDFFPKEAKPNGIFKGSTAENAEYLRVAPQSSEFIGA
Follistatin-related protein 3 (Homo sapiens), sequence (O95633 whole entry, looked up): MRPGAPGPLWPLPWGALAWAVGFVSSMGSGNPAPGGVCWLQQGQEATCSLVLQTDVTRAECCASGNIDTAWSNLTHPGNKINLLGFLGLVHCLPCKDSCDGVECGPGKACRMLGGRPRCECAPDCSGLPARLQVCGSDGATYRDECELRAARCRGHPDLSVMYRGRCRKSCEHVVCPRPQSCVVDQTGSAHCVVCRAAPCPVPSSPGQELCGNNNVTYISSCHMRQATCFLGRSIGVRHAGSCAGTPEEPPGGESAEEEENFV
Fibroblast growth factor 10 (Homo sapiens), sequence (O15520 whole entry, looked up): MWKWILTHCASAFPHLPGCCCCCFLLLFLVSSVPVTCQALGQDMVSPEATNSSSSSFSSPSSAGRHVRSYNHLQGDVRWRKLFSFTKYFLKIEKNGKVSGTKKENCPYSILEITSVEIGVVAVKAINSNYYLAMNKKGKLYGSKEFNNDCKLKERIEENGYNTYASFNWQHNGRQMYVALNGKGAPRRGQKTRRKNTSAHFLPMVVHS

## [N-]=[N+]=NCc1ccccc1C[C@]1(C(=O)N2CCOCC2)COC(c2ccc(OCCCO)cc2)=N1
[1]
  composite z-score: 1.5
[2]
  z-score: -0.486 (inactive)
[3]
  z-score: -5.38 (inactive)
[4]
  z-score: 32.4 (active)
[5]
  composite z-score: 2.39
[6]
  z-score: 3.3 (inactive)
[7]
  composite z-score: 0.273
[8]
  composite z-score: -0.296
[9]
  composite z-score: 0.364
[10]
  composite z-score: 0.0706
[11]
  composite z-score: 0.947
[12]
  composite z-score: 1.05
[13]
  composite z-score: 1.05
[14]
  z-score: -0.363 (inactive)
[15]
  composite z-score: 0.396
[16]
  composite z-score: 0.935
[17]
  composite z-score: -0.505
[18]
  composite z-score: 0.0724
[19]
  composite z-score: -0.921
[20]
  composite z-score: 0.983

## COC(=O)[C@@]1(Cc2ccccc2)[C@H]2c3cc(C(=O)N(C)C)n(CCn4cc([N+](=O)[O-])nc4C)c3C[C@H]2CN1C(=O)c1ccccc1
[1]
  composite z-score: 1.13
[2]
  z-score: -1.54 (inactive)
[3]
  z-score: 0.69 (inactive)
[4]
  z-score: 0.253 (inactive)
[5]
  composite z-score: 3.63
[6]
  z-score: -0.592 (inactive)
[7]
  composite z-score: 0.16
[8]
  composite z-score: 0.0356
[9]
  composite z-score: 1.03
[10]
  composite z-score: -0.0088
[11]
  composite z-score: 1.72
[12]
  composite z-score: -0.262
[13]
  composite z-score: 0.436
[14]
  z-score: -0.106 (inactive)
[15]
  composite z-score: 0.937
[16]
  composite z-score: 0.793
[17]
  composite z-score: 0.355
[18]
  composite z-score: 0.444
[19]
  composite z-score: 0.0356
[20]
  composite z-score: 0.581

## COc1cccc(/C=C(\C#N)C(=O)Nc2c(C)n(C)n(-c3ccccc3)c2=O)c1
[1]
  composite z-score: 0.564
[2]
  z-score: -1.58 (inactive)
[3]
  z-score: -0.958 (inactive)
[4]
  z-score: -0.978 (inactive)
[5]
  composite z-score: 2.66
[6]
  z-score: -0.23 (inactive)
[7]
  composite z-score: 0.0852
[8]
  composite z-score: 0.161
[9]
  composite z-score: 0.539
[10]
  composite z-score: -0.0828
[11]
  composite z-score: 0.129
[12]
  composite z-score: -0.0045
[13]
  composite z-score: 0.0654
[14]
  z-score: -0.238 (inactive)
[15]
  composite z-score: 0.179
[16]
  composite z-score: 0.497
[17]
  composite z-score: 0.413
[18]
  composite z-score: 0.447
[19]
  composite z-score: 0.0952
[20]
  composite z-score: 0.141

## CN(C)CCCNC(=O)[C@@H]1c2ccccc2C(=O)N(C2CCCCC2)[C@H]1c1ccc(CO)cc1
[1]
  composite z-score: 1.55
[2]
  z-score: 0.154 (inactive)
[3]
  z-score: -1.13 (inactive)
[4]
  z-score: -1.02 (inactive)
[5]
  composite z-score: 3.08
[6]
  z-score: 0.37 (inactive)
[7]
  composite z-score: -0.118
[8]
  composite z-score: 0.98
[9]
  composite z-score: 1.03
[10]
  composite z-score: 0.251
[11]
  composite z-score: 1.37
[12]
  composite z-score: 0.229
[13]
  composite z-score: 0.11
[14]
  z-score: 1.39 (inactive)
[15]
  composite z-score: 1.43
[16]
  composite z-score: 1.32
[17]
  composite z-score: 0.758
[18]
  composite z-score: 1.53
[19]
  composite z-score: 1.15
[20]
  composite z-score: 0.106

## CC(C)=CCCC(C)=CC(O)C1C=CC2C(=O)N(c3ccccc3)C(=O)C2N1Nc1ccccc1F (stereo not given)
[1]
  composite z-score: 0.945
[2]
  z-score: -1.23 (inactive)
[3]
  z-score: -0.347 (inactive)
[4]
  z-score: -0.707 (inactive)
[5]
  composite z-score: 2.41
[6]
  z-score: 0.401 (inactive)
[7]
  composite z-score: -0.166
[8]
  composite z-score: -0.0409
[9]
  composite z-score: 0.761
[10]
  composite z-score: -0.0828
[11]
  composite z-score: 1.33
[12]
  composite z-score: 0.0643
[13]
  composite z-score: 0.0744
[14]
  z-score: -0.652 (inactive)
[15]
  composite z-score: 0.85
[16]
  composite z-score: 0.403
[17]
  composite z-score: 0.329
[18]
  composite z-score: 0.587
[19]
  composite z-score: -0.0093
[20]
  composite z-score: 0.418
